Experimental data published in ChEMBL document CHEMBL4513146, “CO-ADD screening of Karazin Kharkiv National University (Ukraine) compounds”.
Potency and affinity values are given separately.

Each compound was assayed on Staphylococcus aureus. Conditions: Concentration 32 ug.mL-1;; ASSAY_TEST Inhibition of Bacterial Growth; detection method Absorption (OD600); MEDIA CAMHB; plate type 384well; NBS; CORNING #3640; time 18 hr.

Point of comparison: `COc1ccc(CNC(=O)CSc2nnc3c4cc(-c5ccc(C)cc5)nn4ccn23)cc1OC`, Inhibition 5.65%. Against it:
- CC(C)c1nnc2c(SCC(=O)Nc3ccc(Br)cc3)nc3ccccc3n12 — lower, 1.25%
- CCOC(=O)c1ccc(NC(=O)Cn2nc3ccc(Sc4cccc(F)c4)nn3c2=O)cc1 — higher, 9.91%
- Cc1cccc(Sc2nc3ccccc3n3c(=O)n(CC(=O)Nc4c(C)cc(C)cc4C)nc23)c1 — higher, 8.94%
- CC(C)(C)NC(=O)Cn1nc2n(Cc3ccco3)c(=O)c3sccc3n2c1=O — lower, -2.47%
- Cc1nnc2ccc(S(=O)(=O)N(Cc3ccccc3F)c3cccc(Cl)c3)cn12 — lower, 2.13%
- CCc1nnc2c(S(=O)(=O)N(Cc3cccc(OC)c3)c3cccc(C)c3)cccn12 — higher, 10.64%
- Cc1ccc2c(c1)N(C(=O)Cn1nc3ccc(S(=O)(=O)C(C)(C)C)nn3c1=O)CCO2 — higher, 10.43%
- COc1cccc(-n2ccn3c(SCC(=O)c4c[nH]c5ccc(OC)cc45)nnc3c2=O)c1 — higher, 11.97%
- COc1ccc(NC(=O)c2ccc3nn(CC(=O)Nc4cc(Cl)ccc4OC)c(=O)n3c2)cc1 — higher, 7.85%
- C=Cc1ccc(CSc2nnc3c(=O)n(-c4ccc(Br)cc4)ccn23)cc1 — lower, 2.47%
- Cc1ccc(-c2ccc3nn(Cc4cccc(F)c4)c(=O)n3n2)cc1C — higher, 7.67%
- COC(=O)c1ccc(Cn2nc3ccc(S(=O)(=O)N4CCCCCC4)cn3c2=O)o1 — lower, -11.6%
- Cc1cc(C)c(NC(=O)Cn2c(=O)c3nnc(C(C)C)n3c3ccccc32)c(C)c1 — higher, 15.71%
- Cc1nnc2ccc(S(=O)(=O)N(Cc3ccccc3F)c3cc(F)cc(F)c3)cn12 — lower, -3.63%
- Cc1nnc2c(=O)n(CC(=O)Nc3ccc(F)cc3)c3ccccc3n12 — higher, 15.51%
- CCOc1ccc(NC(=O)Cn2nc3c4c5c(sc4ncn3c2=O)CCCC5)cc1 — lower, -17.71%
- Cc1ccc(Oc2nccn3c(=O)n(CC(=O)Nc4ccccc4C(F)(F)F)nc23)cc1 — higher, 6.18%
- O=C(CSc1nnc2n(CC3CCCO3)c(=O)c3sccc3n12)Nc1ccc(F)cc1Cl (stereo not drawn) — lower, -6.42%
- Cc1ccc(NC(=O)c2ccc3nnc(SCC(=O)Nc4ccc(Br)cc4)n3c2)cc1 — lower, -2.55%
- N#Cc1ccc(NC(=O)Cn2nc3c(Oc4ccccc4)nccn3c2=O)cc1 — lower, -0.45%
- Cc1ccc(CNC(=O)Cn2nc3c(Sc4cccc(F)c4)nccn3c2=O)cc1 — lower, -7.34%
- CSc1cccc(NC(=O)Cn2nc3c(SC4CCCCC4)nccn3c2=O)c1 — lower, -5.93%
- CCCCc1ccc(NC(=O)CSc2nc3ccccc3n3c(CC)nnc23)cc1 — higher, 10.38%

What follows are compounds tested on Escherichia coli. Conditions: Concentration 32 ug.mL-1;; ASSAY_TEST Inhibition of Bacterial Growth; detection method Absorption (OD600); MEDIA CAMHB; plate type 384well; NBS; CORNING #3640; time 18 hr.

Point of comparison: `Cc1ccc(NC(=O)c2ccc3nnc(SCC(=O)Nc4ccc(Br)cc4)n3c2)cc1`, Inhibition -1.72%. Against it:
- COc1ccc(C)cc1NC(=O)Cn1nc2ccc(SC(C)(C)C)nn2c1=O — lower, -6.39%
- CCC(C)NC(=O)Cn1nc2n(Cc3ccco3)c(=O)c3sccc3n2c1=O (stereo not drawn) — higher, 2.21%
- COc1ccc(-c2cc3c4nn(CC(=O)Nc5ccc(OC)cc5OC)c(=O)n4ccn3n2)cc1 — lower, -3.4%
- COc1ccc(-c2cc3c4nn(CC(=O)Nc5c(C)cc(C)cc5C)c(=O)n4ccn3n2)cc1 — higher, 4.81%
- CC(C)c1nnc2c(SCC(=O)Nc3cccc(Br)c3)nc3ccccc3n12 — lower, -8.3%
- COc1cc(NC(=O)C(C)Sc2nnc3c(=O)n(-c4cccc(OC)c4)ccn23)cc(OC)c1 (stereo not drawn) — lower, -14.15%
- Cc1ccc(NC(=O)Cn2nc3c(N4CCCC4)nccn3c2=O)cc1Cl — higher, -0.46%
- COc1ccc(NC(=O)CSc2nnc3c(=O)n(-c4ccc(Br)cc4)ccn23)cc1 — higher, 2.74%
- COc1ccc(CNC(=O)Cn2nc3c(SCc4ccc(Cl)cc4)nccn3c2=O)cc1 — lower, -12.31%
- CCc1nnc2c(S(=O)(=O)N(Cc3ccc(F)cc3)c3ccc(Cl)cc3)cccn12 — lower, -2.23%
- Cc1ccc(NC(=O)Cn2nc3c4c5c(sc4ncn3c2=O)CCCC5)cc1C — lower, -5.89%
- C=Cc1ccc(CN(c2cccc(Cl)c2)S(=O)(=O)c2cccn3c(C)nnc23)cc1 — lower, -14.37%
- O=c1c2nn(Cc3cccc(F)c3)c(=O)n2ccn1-c1ccccc1 — lower, -7.67%
- Cc1cc(Br)ccc1NC(=O)Cn1nc2c(SC3CCCCC3)nccn2c1=O — lower, -6.44%
- COc1cccc(Sc2nc3ccccc3n3c(=O)n(CC(=O)Nc4ccccc4)nc23)c1 — lower, -6.94%
- CC(C)c1nnc2c(SCC(=O)Nc3ccc(Br)cc3)nc3ccccc3n12 — higher, 1.75%
- CCOC(=O)c1ccc(NC(=O)Cn2nc3ccc(Sc4cccc(F)c4)nn3c2=O)cc1 — higher, -1.47%
- Cc1cccc(Sc2nc3ccccc3n3c(=O)n(CC(=O)Nc4c(C)cc(C)cc4C)nc23)c1 — lower, -2.19%
- CC(C)(C)NC(=O)Cn1nc2n(Cc3ccco3)c(=O)c3sccc3n2c1=O — lower, -8.7%
- Cc1nnc2ccc(S(=O)(=O)N(Cc3ccccc3F)c3cccc(Cl)c3)cn12 — lower, -7.6%
- CCc1nnc2c(S(=O)(=O)N(Cc3cccc(OC)c3)c3cccc(C)c3)cccn12 — higher, -1.22%
- Cc1ccc2c(c1)N(C(=O)Cn1nc3ccc(S(=O)(=O)C(C)(C)C)nn3c1=O)CCO2 — higher, 3.75%
- COc1cccc(-n2ccn3c(SCC(=O)c4c[nH]c5ccc(OC)cc45)nnc3c2=O)c1 — lower, -2.96%
- COc1ccc(NC(=O)c2ccc3nn(CC(=O)Nc4cc(Cl)ccc4OC)c(=O)n3c2)cc1 — lower, -6.87%
- C=Cc1ccc(CSc2nnc3c(=O)n(-c4ccc(Br)cc4)ccn23)cc1 — lower, -8.25%
- Cc1ccc(-c2ccc3nn(Cc4cccc(F)c4)c(=O)n3n2)cc1C — higher, 1.83%
- COC(=O)c1ccc(Cn2nc3ccc(S(=O)(=O)N4CCCCCC4)cn3c2=O)o1 — higher, -1.2%
- Cc1cc(C)c(NC(=O)Cn2c(=O)c3nnc(C(C)C)n3c3ccccc32)c(C)c1 — higher, 3.04%
- Cc1nnc2ccc(S(=O)(=O)N(Cc3ccccc3F)c3cc(F)cc(F)c3)cn12 — lower, -18.18%
- Cc1nnc2c(=O)n(CC(=O)Nc3ccc(F)cc3)c3ccccc3n12 — higher, 1.65%
- COc1ccc(CNC(=O)CSc2nnc3c4cc(-c5ccc(C)cc5)nn4ccn23)cc1OC — higher, -0.16%
- CCOc1ccc(NC(=O)Cn2nc3c4c5c(sc4ncn3c2=O)CCCC5)cc1 — higher, 0.82%
- Cc1ccc(Oc2nccn3c(=O)n(CC(=O)Nc4ccccc4C(F)(F)F)nc23)cc1 — higher, 0.58%
- O=C(CSc1nnc2n(CC3CCCO3)c(=O)c3sccc3n12)Nc1ccc(F)cc1Cl (stereo not drawn) — lower, -12.15%
- N#Cc1ccc(NC(=O)Cn2nc3c(Oc4ccccc4)nccn3c2=O)cc1 — lower, -6.5%
- Cc1ccc(CNC(=O)Cn2nc3c(Sc4cccc(F)c4)nccn3c2=O)cc1 — lower, -12.92%
- CSc1cccc(NC(=O)Cn2nc3c(SC4CCCCC4)nccn3c2=O)c1 — lower, -5.86%
- CCCCc1ccc(NC(=O)CSc2nc3ccccc3n3c(CC)nnc23)cc1 — lower, -2.23%
